# Reference: PubChem BioAssay (NCI)
# About 83,000 compounds went through this panel and 20% of them were active in at least one assay; those are over-represented in the sample as a whole.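 Method: cells in 96-well plates; compound added at one concentration; 48 h incubation; percent growth measured; values under 10 scored active.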 Unmarked numbers belong to inactive results. Active and inactive are the calls of the source.
# System: NCI-H23 lung
# Assay: NCI-60 one-dose screen, 48 h (100 = growth as untreated, 0 = no growth, -100 = all killed)
# Details: 10 µM unless noted
# Protocol: Growth inhibition of the NCI-H23 human Non-Small Cell Lung tumor cell line is measured as a screen for anti-cancer activity. Cells are grown in 96 well plates and exposed to the test compound for 48 hours. Compounds are tested at a single concentration, which is 10^-5 M for most compounds. The reported endpoint is percent growth (GI% or GIPRCNT), where numbers from 0 - 100% represent growth inhibition, and numbers from -100% - 0 represent cell death. For example, a value of 40 represents 60% growth inhibition. A value of 0 means no net growth occurred over the course of the experiment. A value of -40 indicates 40% of cells at the beginning of the experiment died by the end of the experiment. A value of -100 means all cells are dead at the end of the experiment.
# NCI-60 Human Tumor Cell Lines Screen was performed using the standard one-dose NCI protocol, which is described in more detail at https://dtp.cancer.gov/discovery_development/nci-60/default.htm.
# Compounds with GIPRCNT values below 10 were considered active. Activity score was based on GIPRCNT using the following formula: […]
# Score is 0 for GIPRCNT values of 100 or above, 50 for GIPRCNT values of 0, and 100 for GIPRCNT values of -100.
row,Compound,growth
1,CCC(C)(C)c1ccc(OCCCCN2CCN(c3ccncc3)CC2)cc1,22.1%
2,CN1CCN(Cc2ccc(C(=O)Nc3cccc(C#Cc4cccc5[nH]nc(N)c45)c3)cc2C(F)(F)F)CC1,-87.3% (active)
3,N#Cc1c(-c2cccc(Cl)c2Cl)cc(-c2ccc3ccccc3c2)[nH]c1=O,56.9%
4,O=C(COc1ccc(NC(=O)Nc2ccc(Cl)cc2)cc1)N/N=C/c1ccccc1,-94.5% (active)
5,C=C1CC[C@@H]2[C@]3(C)COC(c4cn[nH]c4-c4cccc(Cl)c4)O[C@@H]3CC[C@@]2(C)[C@@H]1C/C=C1/C(=O)OCC1O (stereo not given in full),-79.8% (active)
6,Cn1cc(-c2nc(N)nnc2-c2c[nH]c3ccc(Br)cc23)c2cccnc21,65.5%
7,CCCSc1nc(NCCc2c[nH]c3ccccc23)c(C#N)c(-c2ccc(F)cc2)n1,80.6%
8,Cc1ccc(NC(=O)[C@]23CCC(C)(C)CC2C2=CCC4[C@@]5(C)C[C@@H](O)[C@H](O)[C@@](C)(CO)C5CC[C@@]4(C)[C@]2(C)CC3)cc1 (stereo not given in full),29.5%
9,N/C(=N\c1nc2ccccc2s1)NC(=O)Nc1c(Cl)cccc1Cl,31.9%
10,COc1cc(C2CC(c3ccc(S(=O)(=O)NCCNc4nc(Nc5ccc(F)cc5)nc(N(C)C)n4)cc3)=Nc3c(N)nc(N)nc3N2)cc(OC)c1OC (stereo not given),93.5%
11,CN(C)c1nc(NCCNS(=O)(=O)c2ccc(C(=O)/C=C/c3ccc(C(F)(F)F)cc3)cc2)nc(Nc2ccc(F)cc2)n1,-5.94% (active)
12,N#Cc1c(-c2cccc3ccccc23)cc(-c2cccc(OCC(=O)O)c2)[nH]c1=O,97.7%
13,N#Cc1c(-c2ccccc2Cl)cc(-c2ccc3ccccc3c2)[nH]c1=O,38.8%
14,COc1cc(CNC(=O)/C=C/c2ccc3c(c2)OCO3)ccc1OCc1cn(-c2cccc(C(F)(F)F)c2)nn1,1.63% (active)
15,CCOc1ccc(-c2c(C#N)c(-c3ccc(Cl)cc3)nc3n[nH]c(-c4ccc(Cl)cc4)c23)cc1OC,70.1%
16,O=c1onc(-c2cc3ccccc3nc2Cl)n1-c1cccc2ccccc12,56.5%
17,COc1c(F)ccc(C(=O)Nc2ccc3nc(NC(=O)C4CCCN(S(=O)(=O)c5ccc(C#N)cc5)C4)sc3c2)c1F (stereo not given),88.9%
18,O=C1N/C(=N\c2nccs2)S/C1=C\C=C/c1ccccc1,55.8%
19,C/C(=N\N=C\c1cc([N+](=O)[O-])ccc1Cl)c1ccc2c(c1)Nc1ccccc1S2,54.7%
20,N#Cc1cnn(C(=O)c2ccccc2Br)c1NC(=O)c1ccc(Br)cc1Cl,104%

row,Compound,growth
1,CN1CCN(c2ccc(C(=O)/C=C/c3cc(C(F)(F)F)cc(C(F)(F)F)c3)cc2)CC1,-66.2% (active)
2,Brc1ccc(N/N=C/c2c[nH]c3ccc(Br)cc23)nc1,-58.2% (active)
3,C=CC[N+](C)(C)CCn1c2ccccc2c2nc3cc(C)c(C)cc3nc21,70.5%
4,CCS(=O)(=O)N1CCCC(C(=O)Nc2nc3ccc(NC(=O)c4ccc(F)c(OC)c4F)cc3s2)C1 (stereo not given),47.5%
5,Cc1ccc(Cc2cnc(NC(=O)c3ccc(/C=C4\SC(=S)N(C)C4=O)cc3)s2)cc1,41.3%
6,C=C1CCC2C3(C)COC(c4ccc(F)cc4)OC3CCC2(C)C1C/C=C1/C(=O)OCC1O (stereo not given),-40.3% (active)
7,CC(=O)OC[C@@]1(C)C2CC[C@]3(C)C(CC=C4C5CC(C)(C)CC[C@]5(C(=O)Nc5ccc(C)cc5)CC[C@]43C)[C@@]2(C)C[C@@H](OC(C)=O)[C@@H]1OC(C)=O (stereo not given in full),49.3%
8,COc1ccc(C(=O)/C=C/c2cc3c(cc2Br)OCO3)cc1S(N)(=O)=O,-31.1% (active)
9,COc1ccc2c(c1)c(/C=N/Nc1ccc3ccccc3n1)cn2C,36.4%
10,COc1ccc(C2=NN(c3ccccc3)C(c3ccc(OC)c(OCc4ccccc4)c3)C2)cc1OC (stereo not given),99.8%
11,COc1ccc(/C=C/c2n(Cc3ccc4ccccc4c3)c3ccccc3[n+]2Cc2ccc3ccccc3c2)cc1,-92.2% (active)
12,Cc1occc1C(=O)NN1C(=O)/C(=C/C=C/c2ccc([N+](=O)[O-])o2)SC1=S,-84.1% (active)
13,CCCCSc1nc(Nc2ccc(S(N)(=O)=O)cc2)c(C#N)c(-c2ccc(Cl)cc2)n1,26.1%
14,Cc1cc(=O)oc2cc(OCCOc3ccc(/C=C/C(=O)Nc4ccccc4N)cc3)ccc12,46.5%
15,COc1ccc(/C=C/c2nc3ccccc3c(=O)n2CC(=O)Nc2ccc(OC)cc2)cc1,53.9%
16,Cc1cc2nc3c4ccccc4n(CC4=NCCN4)c3nc2cc1C,-56% (active)
17,CC(=O)OC[C@@]1(C)C2CC[C@]3(C)C(CC=C4C5CC(C)(C)CC[C@]5(C(=O)Nc5ccc(F)cc5)CC[C@]43C)[C@@]2(C)C[C@@H](OC(C)=O)[C@@H]1OC(C)=O (stereo not given in full),45.6%
18,O=C(c1ccc(OCCN2CCOCC2)cc1)C1[C@H](c2ccc(Cl)cc2)[C@@H](c2ccccc2)NC12C(=O)Nc1ccc(Br)cc12 (stereo not given in full),26.1%
19,COc1ccc(C(=O)/C=C/c2cccc(Cl)c2)cc1S(N)(=O)=O,-10.4% (active)
20,CCCCCCCCc1ccc(S(=O)(=O)Nc2ccc(CC)cc2C(=O)O)cc1,97.3%
